Source: PubChem
Pin1 inh: inhibitors of human Pin1. hit rate 0.009% among 390,000. Potency, µM (doses to about 115 µM), for inactives: at the top dose activity, negative = inhibition, usual class: inhibitors. Q13526. AID 504891. Pin1 FP peptide displacement, HiFluor488, 10 min; active means well fitted inhibition curve with a large enough effect in the polarisation, with a control signal flat, not every such curve was filed as active; inconclusive means small, poorly fitted or top-dose-only effect, or effect the other way, or a change in a side signal; inactive means no such curve, though single readings can be large or run the other way; the % refers to the polarisation; further: potency means the concentration at half of the fitted maximal effect; on the % scale 0 is the no-effect control and ±100 the full control effect
Target sequence (Q13526 whole entry, looked up): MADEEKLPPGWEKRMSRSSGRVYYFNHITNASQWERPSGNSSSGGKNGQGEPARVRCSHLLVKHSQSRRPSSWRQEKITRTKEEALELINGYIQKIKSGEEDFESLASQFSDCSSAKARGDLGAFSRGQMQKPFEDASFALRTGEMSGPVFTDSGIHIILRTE
Tb PGK inh: blocks T. brucei phosphoglycerate kinase | PGK/GAPDH coupled, Kinase-Glo luminescence, 60 min | Potency, µM (top dose mostly 57.5 µM), for the others: top-dose activity change, negative = inhibition, most hits filed as inhibitors | hit rate 0.043% among 380,000; further: potency means the concentration at half of the fitted maximal effect; on the % scale 0 is the no-effect control and ±100 the full control effect; nearly all actives have a fitted effect of over 60% in size
Target sequence (P07378 whole entry, looked up): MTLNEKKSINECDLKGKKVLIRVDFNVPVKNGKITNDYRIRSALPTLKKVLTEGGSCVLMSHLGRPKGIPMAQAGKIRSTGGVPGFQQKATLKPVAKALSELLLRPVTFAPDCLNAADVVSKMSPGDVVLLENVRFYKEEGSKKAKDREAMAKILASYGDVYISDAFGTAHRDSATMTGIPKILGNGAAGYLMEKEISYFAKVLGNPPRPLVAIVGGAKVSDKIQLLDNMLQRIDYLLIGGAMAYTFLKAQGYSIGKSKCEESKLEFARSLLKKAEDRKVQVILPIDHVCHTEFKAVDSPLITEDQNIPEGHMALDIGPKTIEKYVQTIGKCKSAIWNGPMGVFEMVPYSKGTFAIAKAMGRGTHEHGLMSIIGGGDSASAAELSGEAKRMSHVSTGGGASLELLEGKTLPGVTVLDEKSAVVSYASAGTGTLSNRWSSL
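Luminescent ATP detection (Kinase-Glo Plus) follows a 60-minute room-temperature incubation, with wells lacking PGK as controls. Buffer: 100 mM TEA (pH 7.6), 5 mM MgCl2, 0.01% Tween-20. Coupling enzyme GAPDH (100 nM final) supplies unstable 1,3-BPG in-well.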
PI5P4Ka inh: blocks human PI5P4K alpha kinase activity | P48426 | PI5P4Kalpha enzyme, ADP-Glo luminescence, 60 min; hits give low values | max response, % | hit rate 1.2% among 330,000 | AID 652105; active means max response of -50% or lower; inconclusive means between -30% and -50%; inactive means -30% or higher; further: value at the top dose of about 77 µM; on the % scale 0 is the no-effect control and ±100 the full control effect
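Controls without substrate or without enzyme flank wells where PI5P4Kalpha converts substrate using 5 microM ATP (final). Incubation lasts 60 minutes at room temperature; ADP formed is read by ADP-Glo luminescence.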
PI4K2A block: PI4K2A (human) kinase inhibition; Q9BTU6; hit rate 0.13% among 420,000; purified PI4K2A, ADP-Glo luminescence, 1 h; hits give low values; activity change, negative = inhibition, % at 76.9 µM; in the data active means activity change below about -50%; inconclusive means mostly about -30% to -49%;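 further: -100% = wells without enzyme as full effect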
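ADP-Glo luminescence measured ADP generated by PI4K2A enzyme (4 ug/mL before mixing) with 1.2 mM PI substrate (pre-mix) and 300 microM ATP (pre-mix). Tris pH7.5 buffer with MgCl2, Triton X-100; 1 h reaction at ambient temperature.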
Tb PFK inh-1: blocks T. brucei phosphofructokinase; O15648; T. brucei PFK, ADP-Glo luminescence; Potency, µM (highest dose often 57.5 µM), without a hit: at the highest dose activity, negative = inhibition, actives largely listed as inhibitors; hit rate 0.17% among 330,000; AID 485367;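 further: potency means the concentration at half of the fitted maximal effect; 0% = uninhibited 1x PFK enzyme wells and -100% = no-enzyme wells; nearly all actives have a fitted effect of over 60% in size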
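ADP-Glo luminescence quantified ADP after 45 min at room temperature, with 1.25 nM T. brucei PFK, 0.1 mM ATP and 0.5 mM fructose-6-phosphate in pH 8.0 TEA buffer. qHTS titrations up to 57 µM; curves classified by quality.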
TbPFK ATP: orthogonal confirmation of T. brucei phosphofructokinase inhibitors. shares compounds with Tb PFK inh-1. Tb PFK enzyme, ATP depletion, Kinase-Glo Plus luminescence. Potency, µM (highest dose often 57.5 µM), inactives show at the highest dose inhibition. hit rate 47% among 1,100. AID 504636; calls by dose curve; further: potency means the concentration at half of the fitted maximal effect; nearly all actives have a fitted effect of over 60% in size
Tb PFK inh-2: T. brucei PFK enzyme inhibition, hit validation; shares compounds with Tb PFK inh-1; purified T. brucei PFK, ADP-Glo luminescence, 45 min; Potency, µM (titrated, usually from 57.5 µM), without a hit: at the highest dose activity change, negative = inhibition, most hits filed as inhibitors; hit rate 41% among 1,100;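 further: potency means the concentration at half of the fitted maximal effect; plate controls were full PFK enzyme control for no effect and no enzyme control for full effect; nearly all actives have a fitted effect of over 60% in size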
Numbers without * were called inactive. The full list was thinned out, with hits kept by preference. Unless noted, the call rests on the fitted dose curve; in most records, active means well fitted curve in the direction sought with a large enough effect; inconclusive means small, poorly fitted or top-dose-only effect, or another doubt; inactive means no such curve, though single readings can be large; an effect the other way counts as inactive or inconclusive.

COc1cc(-c2nnc(SCc3cc(=O)oc4cc(O)c(O)cc34)o2)cc(OC)c1OC was read as Tb PGK inh inconclusive, PI4K2A block inconclusive, Tb PFK inh-1 inconclusive, TbPFK ATP 1.7µM* and Tb PFK inh-2 1.5µM*.
For O=C(O)CCN1C(=O)c2ccc(NC(=O)CSc3ccc(Cl)cc3)cc2C1=O the results were Pin1 inh 1%, Tb PGK inh -6%, PI5P4Ka inh -2, PI4K2A block 1, Tb PFK inh-1 inconclusive, TbPFK ATP inconclusive and Tb PFK inh-2 inconclusive.
Screening Cc1cccc(C(=O)OCC(=O)c2ccc(CC(=O)N3CCOCC3)s2)c1C returned Pin1 inh 3%, Tb PGK inh -16%, PI5P4Ka inh -60*, PI4K2A block -12, Tb PFK inh-1 inconclusive, TbPFK ATP inconclusive and Tb PFK inh-2 -17%.
Screening COCCNC(=O)/C(C#N)=C/c1ccc(O)cc1 returned Pin1 inh 1%, Tb PGK inh inconclusive, PI5P4Ka inh inconclusive, PI4K2A block -69*, Tb PFK inh-1 inconclusive, TbPFK ATP -22% and Tb PFK inh-2 inconclusive.
For CSS(=O)(=O)c1cccc2cccnc12 the results were Pin1 inh 5%, Tb PGK inh 9%, PI5P4Ka inh -91*, PI4K2A block 6, Tb PFK inh-1 17µM*, TbPFK ATP 21µM* and Tb PFK inh-2 30µM*.
`Cc1cc(C)c2c(=O)n(CC(=O)Nc3cccc(F)c3)sc2n1` gave Pin1 inh -1%, Tb PGK inh -1%, PI5P4Ka inh -67*, PI4K2A block 0, Tb PFK inh-1 7.6µM*, TbPFK ATP inconclusive and Tb PFK inh-2 4.8µM*.
Screening C/C(=N\NC(=O)Cc1ccc(Cl)c(Cl)c1)c1cccnc1 returned Pin1 inh 0%, Tb PGK inh -1%, PI5P4Ka inh 10, PI4K2A block -2, Tb PFK inh-1 19µM*, TbPFK ATP 12µM* and Tb PFK inh-2 inconclusive.
`CCOP(=S)(OCC)O/N=C(\C#N)c1ccccc1` gave PI4K2A block -3.
COc1cc(CC(C)N)cc(OC)c1OC (stereo not drawn) was read as PI4K2A block inactive.
`CN1CC[C@]23c4c5ccc(O)c4O[C@H]2[C@@H](O)C=C[C@H]3[C@H]1C5` gave PI4K2A block inactive.
For O=C(Cc1ccc(Cl)c(Cl)c1)OCC(=O)c1ccc[nH]1 the results were Pin1 inh 30%, Tb PGK inh -8%, PI5P4Ka inh -4, PI4K2A block 2, Tb PFK inh-1 inconclusive, TbPFK ATP 9.5µM* and Tb PFK inh-2 19µM*.
`CC1Sc2c(C(=O)O)c(=O)c3cc(F)c(N4CCNCC4)cc3n21` (stereo not drawn) gave PI4K2A block -5.
Screening C/C(C/C(C)=C1/SC(=S)NC1=O)=C1\SC(=S)NC1=O returned Tb PGK inh inconclusive, PI5P4Ka inh -105*, PI4K2A block -6, Tb PFK inh-1 inconclusive, TbPFK ATP -29% and Tb PFK inh-2 inconclusive.
COC(=O)C(O)(c1ccc(NC(=O)c2ccccc2)cc1)C(F)(F)F (stereo not drawn) was read as Pin1 inh 1%, Tb PGK inh 3%, PI5P4Ka inh 0, PI4K2A block -2 and Tb PFK inh-1 12%.
Screening C=CCN1C(=O)/C(=C/c2cc(C)n(-c3ccccn3)c2C)C(=O)NC1=S returned Pin1 inh 23%, Tb PGK inh -11%, PI5P4Ka inh inconclusive, PI4K2A block -2 and Tb PFK inh-1 -1%.
CCn1c(N)c(C(=O)NC)sc1=S was read as Pin1 inh -3%, Tb PGK inh inactive, PI5P4Ka inh -59*, PI4K2A block -1, Tb PFK inh-1 inconclusive, TbPFK ATP 9.5µM* and Tb PFK inh-2 19µM*.
Screening COC(=O)C(Cl)C(=O)OC returned PI4K2A block 3.
For COc1ccc(N=C(C)c2c(O)[nH]c(=O)[nH]c2=O)cc1 the results were Pin1 inh -3%, Tb PGK inh inactive, PI5P4Ka inh 1, PI4K2A block -6 and Tb PFK inh-1 1%.
`O=C(O)c1ccc(N=Nc2c(O)[nH]c3cc(Cl)ccc23)cc1` gave Pin1 inh 65%, Tb PGK inh 0%, PI5P4Ka inh inconclusive, PI4K2A block -2, Tb PFK inh-1 inconclusive, TbPFK ATP -25% and Tb PFK inh-2 inconclusive.
Fc1ccc(CCNCc2ccc(Cl)c(Cl)c2)cc1 was read as Pin1 inh 9%, PI4K2A block 0, Tb PFK inh-1 inconclusive, TbPFK ATP 15µM* and Tb PFK inh-2 27µM*.
Screening NN1C(=O)/C(=C2/Sc3ccccc3N2CCCS(=O)(=O)O)SC1=S returned Pin1 inh 2%, Tb PGK inh inconclusive, PI5P4Ka inh inconclusive, PI4K2A block -25, Tb PFK inh-1 30µM*, TbPFK ATP 19µM* and Tb PFK inh-2 inconclusive.
`CC(C)CC(NP(=O)(O)O[C@@H]1O[C@@H](C)[C@H](O)[C@@H](O)[C@H]1O)C(=O)NC(Cc1c[nH]c2ccccc12)C(=O)O` (stereo partly drawn) gave PI4K2A block 3.
Clc1ccc(CSc2nnc([C@@H]3CCCN3)o2)cc1Cl was read as Pin1 inh 1%, Tb PGK inh -9%, PI5P4Ka inh -1, PI4K2A block -2, Tb PFK inh-1 30µM*, TbPFK ATP 12µM* and Tb PFK inh-2 27µM*.
For CCN(CC)S(=O)(=O)c1cc([N+](=O)[O-])ccc1NNC(=O)Nc1ccc(Cl)c(Cl)c1 the results were Pin1 inh 0%, Tb PGK inh -3%, PI5P4Ka inh -4, PI4K2A block 0, Tb PFK inh-1 inconclusive, TbPFK ATP 15% and Tb PFK inh-2 -6%.
